Assay outcomes: PubChem, National Center for Advancing Translational Sciences (NCATS)
Only some compounds are listed: those with a hit (about 6% of all), similar ones and a draw of the others.
D1 PAM: human D1 dopamine receptor positive modulation; P21728; HEK293 TREx D1 cells, calcium flux, dopamine EC20 potentiation; potentiation, % at 10 µM; 360,000 tested, 0.036% active; AID 504651; in the data active = potentiation above about 30%; also: 0% is about no effect
D1 agonist: human D1 receptor agonism; P21728; HEK293 T-REx D1 cells, calcium flux, agonist mode; 360,000 tested, 1% active; activation, % at 2 µM; in the data active = activation above about 30%; also: 0% is about no effect
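Agonism was scored from calcium flux recorded over 180 s (1 read/s) after pintool compound addition, following a 10-cycle baseline. Cells were inducible force-coupled HEK293 TREx D1, plated overnight at 30 C and loaded with no-wash calcium dye.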
D1 antag: blocks dopamine activation of the human D1 receptor; 360,000 tested, 3.2% active; activity change, negative = inhibition, % at 10 µM; HEK293 TREx D1 cells, calcium flux, dopamine EC80; active compounds read low; AID 504652; P21728; in the data active = activity change below about -30%; also: % is scaled to controls: 0 for no effect and ±100 for the full control effect
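HEK293 T-REx cells expressing inducible, force-coupled D1 receptor; no-wash Ca dye, 30–90 min RT. Cmpd → 180 s read at 1 Hz → EC80 DA → 180 s read.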
D3 ag: activates the human D3 dopamine receptor; D3R DiscoveRx beta-arrestin cells, luminescence, 90 min; P35462; max activation, %; 410,000 tested, 0.58% active; in the data active = max activation above about 30%; also: 0% is about no effect
Target sequence (P35462 whole entry, looked up): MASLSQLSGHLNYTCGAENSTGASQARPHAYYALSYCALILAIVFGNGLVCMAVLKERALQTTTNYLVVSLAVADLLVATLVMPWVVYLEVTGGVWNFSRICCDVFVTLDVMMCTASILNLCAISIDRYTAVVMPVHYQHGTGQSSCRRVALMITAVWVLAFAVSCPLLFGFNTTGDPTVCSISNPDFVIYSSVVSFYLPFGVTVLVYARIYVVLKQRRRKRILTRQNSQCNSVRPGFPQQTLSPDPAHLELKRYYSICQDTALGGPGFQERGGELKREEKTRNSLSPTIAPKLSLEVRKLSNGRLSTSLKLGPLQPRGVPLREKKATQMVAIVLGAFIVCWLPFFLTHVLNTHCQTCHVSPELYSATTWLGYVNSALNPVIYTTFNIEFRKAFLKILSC
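Cells at 1500/well, incubated overnight, then treated with pinned compounds (dopamine as control) for 90 min at 37 degrees C. DiscoveRx reagent added for 30 - 60 minutes at room temperature; luminescence read.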
D3 antag: D3 dopamine receptor (human) antagonism. 360,000 tested, 2.5% active. max response, negative = inhibition, %. AID 652054. D3R cells, DiscoveRx beta-arrestin luminescence, antagonist mode; active compounds read low; in the data active = max response below about -50%; inconclusive = no clear call, values can overlap the other calls; also: % is scaled to controls: 0 for no effect and ±100 for the full control effect
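Cells expressing the human receptor were seeded at 1500 cells/well, incubated overnight at 37 degrees C in 5% CO2, then exposed to library compounds with dopamine controls for 90 minutes at 37 degrees C before luminescent detection.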
Active calls of the source: *; ? = inconclusive; . = no result given.

SMILES | D1 PAM | D1 agonist | D1 antag | D3 ag | D3 antag
COc1ccc(CNC(=O)c2ccc(Cn3c(=O)c4cccn4c4cccnc43)cc2)c(OC)c1 | 0 | 1 | 7 | 8 | .
CC(=O)Nc1ccc(NC(=O)C2Cc3c(-c4cccc(NC(C)=O)c4)ccnc3O2)cc1 (configuration not stated) | . | . | . | -14 | 0
O=C(c1cccc(S(=O)(=O)Nc2ccccc2Cl)c1)N1CCC1 | 2 | 0 | -16 | -4 | -59*
CC1Cc2cc(S(=O)(=O)CCC(=O)Nc3ccc(Cl)cc3F)ccc2N1C(=O)C1CC1 (configuration not stated) | -3 | 4 | -13 | 8 | .
Cc1cccc(C)c1NC(=O)C(NC=O)c1ccccc1Cl (configuration not stated) | 2 | 1 | -83* | -3 | -20
O=C(NCCc1ccccc1)C(=O)NCC1(c2ccccc2)CCCC1 | -8 | 9 | -31* | -5 | 5
Cc1ccc(N(CC(O)CN2CCCCC2)S(=O)(=O)c2ccccc2[N+](=O)[O-])cc1 (configuration not stated) | 0 | 3 | 3 | -17 | -51*
Cc1ccn2c(CN(C)CCn3nc(C)cc3C)c(C(=O)N3CCCCCC3)nc2c1 | 2 | -1 | -36* | 2 | 1
COc1ccc(F)cc1CN1CCN(CC(=O)Nc2ccccc2C(=O)NC2CC2)CC1 | -7 | 1 | -37* | -11 | -9
CCOC(=O)c1ccc(NC(=S)N2CCSC2c2c(F)cc(F)cc2F)cc1 (configuration not stated) | 1 | 3 | 7 | -3 | 4
CCc1cc(Br)ccc1N1C(=O)C2CC=CCC2C1=O (configuration not stated) | -9 | 8 | -41* | 0 | 9
CN(C)CCNc1ncnc2c1sc1nc(-c3ccccc3)c3c(c12)CCCC3 | -22 | 14 | -80* | 2 | -1
CC(C)c1cc2c(s1)c1cnn(Cc3ccccc3F)c(=O)c1n2C | -3 | 13 | 5 | . | .
Fc1cccc(NC(=S)N2CCN(c3ccccn3)CC2)c1 | -11 | 6 | -13 | -5 | -9
O=C(Nc1cccc2ncccc12)c1ccc(Cl)cc1 | 4 | 3 | 0 | 1 | 10
O=C(Oc1ccccc1N1C(=O)C2CC=CCC2C1=O)c1ccc(Br)cc1 (configuration not stated) | -7 | 1 | -10 | -10 | -5
COCCC(=O)N1CCCC(CNS(=O)(=O)c2ccc(OC)cc2)C1 (configuration not stated) | -5 | 3 | -4 | -3 | -63*
CCNc1nc(C#N)nc2c1ncn2-c1cccc(Cl)c1 | -5 | 1 | -10 | . | .
Cc1ccc(NC(=O)c2ccco2)c(NC(=O)c2ccccc2)c1 | -8 | 2 | 10 | 5 | 9
CN(C)CC(CCC(CN(C)C)C(=O)c1ccccc1)C(=O)c1ccccc1 (configuration not stated) | 0 | 3 | 6 | -43 | -80*
CCc1cccc(CC)c1NC(=O)CO/N=C(\N)CC(=O)NC1CCCCC1 | -1 | 3 | 1 | -10 | 15
CCOC(=O)c1ccc(NC(=O)c2cnn(-c3ccc(C)cc3C)c2C2CCN(C(=O)OC(C)(C)C)CC2)cc1 | 1 | 5 | 0 | 5 | .
CC(CCc1ccccc1)NS(=O)(=O)c1ccccc1Cl (configuration not stated) | -6 | 1 | 12 | 5 | -2
O=[N+]([O-])c1cccc(C(O)C23CN4CN(CN(C4)C2)C3)c1 (configuration not stated) | 7 | 2 | 2 | -21 | -3
CN(CC(=O)NCc1ccc(Cl)cc1)S(=O)(=O)c1ccc2c(c1)c(=O)n(C)c(=O)n2C | 4 | 0 | -44* | 5 | .
SMILES | D1 PAM | D1 agonist | D1 antag | D3 ag | D3 antag
Cc1cccc(C)c1N(CC(O)Cn1c2ccccc2c2ccccc21)S(C)(=O)=O (configuration not stated) | -4 | 8 | -36* | 8 | 23
Cc1nc2ncnn2c(C)c1CCC(=O)O | -2 | 1 | -37* | 3 | 7
O=c1oc2ccccc2nc1/C=C(\O)c1ccccc1 | 1 | 1 | 0 | -3 | -13
CCOC(=O)C1CCN(C(=O)CCn2c(=O)[nH]c3ccsc3c2=O)CC1 | -7 | 2 | -37* | -3 | -10
Cc1nc(-c2ccc(S(=O)(=O)N3CCCN(CCc4ccccc4)CC3)s2)cs1 | -4 | 31* | -22 | -12 | -22
Nc1cc(=O)[nH]c(SCC(=O)Nc2ccc(Br)cc2)n1 | -7 | 0 | 6 | -5 | -4
CCCCOC(=O)c1ccc(Nc2nc3ccccc3c3nnc(C)n23)cc1 | -4 | 5 | -55* | 11 | .
Cc1c(C(=O)OCCN2CCCCC2)oc2ccccc12 | 1 | 2 | -5 | -4 | -61*
Cc1ccc(N/C(N)=N/c2nc(C)cc(N3CCCCC3)n2)c(C)c1 | -8 | 16 | -99* | 3 | 12
N#C/C(=C(/O)COC(=O)c1ccc(Cl)c(S(=O)(=O)N2CCOCC2)c1)c1nc2ccccc2[nH]1 | -9 | 1 | -16 | 5 | 9
Cn1cnnc1Sc1ccc(C(=O)OCC(=O)NCC(F)(F)F)cc1[N+](=O)[O-] | -3 | 0 | -8 | 2 | 2
CCOc1ccc(NC(=O)NCCN2CCN(c3cccc(C)c3C)CC2)cc1 | -8 | 29 | -16 | 63* | -59*
CC1CCN(CC(O)COc2ccc(F)cc2)CC1 (configuration not stated) | . | 2 | -49* | -15 | ?
CC(C)N1C(=O)S/C(=C/c2ccc3c(c2)n(C)c(=O)n3C)C1=O | -3 | -1 | 2 | 15 | 34
CCC(NC(=O)c1ccc2nc(Cc3ccc(OC)cc3)oc2c1)c1ccncc1 (configuration not stated) | -8 | 21 | -41* | -9 | 22
Fc1ccc(CCN2CCN=C2Nc2ccccc2)cc1 | -8 | 35* | -15 | -47 | ?
OC(COCc1cccs1)CN1CCCCCC1 (configuration not stated) | 1 | 4 | -2 | -4 | -11
CCc1ccc(N2CSC3=C(C#N)C(c4cccs4)CC(=O)N3C2)cc1 (configuration not stated) | -4 | 4 | 7 | 3 | -61*
COc1ccc(Cn2c(NCC(C)C)nc3c2c(=O)n(C)c(=O)n3C)cc1 | 0 | 2 | -41* | -2 | .
Fc1ccc(NCc2ccccc2-c2nnc(-c3ccccc3Cl)o2)cc1Cl | -2 | 3 | 6 | 8 | .
N#Cc1c(-c2ccc(F)cc2)c2c([nH]c1=O)-c1ccccc1OC2 | -1 | 1 | -6 | 1 | 42
O=C(NCCC1=CCCCC1)C1CCN(C(=O)c2ccc(Cl)cc2)CC1 | 1 | 0 | -13 | 7 | -131*
Cc1ccc(NC(=O)CN(C)C(=O)c2ccccc2OCc2c(C)noc2C)cc1 | -2 | -1 | -5 | -9 | -12
COCCNC(=O)CCN1C(=O)c2cccnc2Oc2ccc(C)cc21 | -1 | 1 | 9 | 4 | .
COc1cc([N+](=O)[O-])cc2sc(NC(C)=O)nc12 | -1 | 2 | -2 | -3 | -16
COc1ccc(NC(=O)CSc2c(C)n[nH]c2C)cc1 | -1 | 0 | -7 | -12 | -3
O=C1CCCC(O)=C1C(C#Cc1ccccc1)C1=C(O)CCCC1=O | -4 | -2 | -11 | -5 | -61*
